From PubChem BioAssay
Sampled rows, rich in hits. Any-hit rate of the full collection: about 21%.
NS1 inh: qHTS Assay for Inhibitors of Influenza NS1 Protein Function; Potency, µM (top dose mostly 46.1 µM), inactives show at the top dose activity, positive = more growth; hit rate 0.4% among 270,000; AID 2326, 2010; calls by dose curve; further: potency means the concentration at half of the fitted maximal effect; actives are rising curves; nearly all actives have a fitted effect of over 50% in size
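Read-out: OD600 growth recovery of NS1-expressing budding yeast. Cells grown overnight at 30C in -URA glucose medium, washed, resuspended and diluted 1:100 in 2% galactose assay medium, pH 6.0. Same strain lacking NS1 served as positive control.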
CHX counter: Cycloheximide Counterscreen for Small Molecule Inhibitors of Shiga Toxin; cell reporter, cycloheximide protein synthesis inhibition counterscreen; max response, %; hit rate 12% among 300,000; in the data active means max response mostly above about 13%, no sharp cut-off; inactive means mostly below about 14%; further: read at 38.3 µM for the half of the compounds with a filed dose; 0% is about no effect
Pf growth 96h: Primary qHTS for delayed death inhibitors of the malarial parasite plastid, 96 hour incubation; P. falciparum luciferase reporter growth, 96 h; Potency, µM (titrated, usually from 28.7 µM), for inactives: top-dose activity change, negative = inhibition, most hits filed as inhibitors; hit rate 6.9% among 320,000; AID 504834, 2011; further: potency means the concentration at half of the fitted maximal effect; on the % scale 0 is the no-effect control and ±100 the full control effect
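Two parasite generations (96 h, 37 C, 5% CO2) of compound exposure in infected erythrocytes (0.05% parasitemia, 2% hematocrit). Luciferase-reporter P. falciparum; decreased luminescence indicates inhibited growth, aimed at apicoplast-acting delayed death.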
Sm TGR inh: qHTS Assay for the Inhibitors of Schistosoma Mansoni Peroxiredoxins; Schistosoma mansoni thioredoxin glutathione reductase (TGR), Q962Y6; purified TGR, DTNB reduction, TNB absorbance 405 nm; Potency, µM (highest dose often 114 µM), without a hit: at the top dose activity change, negative = inhibition, usual class: inhibitors; hit rate 3% among 360,000; AID 485364, 2010; further: potency means the concentration at half of the fitted maximal effect; on the % scale 0 is the no-effect control and ±100 the full control effect; nearly all actives have a fitted effect of over 60% in size
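First, TGR (20 nM dispensed) and NADPH were mixed with compound. Second, a 15 min room-temperature incubation followed. Third, further NADPH and then DTNB were added to start the reaction. Finally, TNB absorbance was monitored kinetically.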
Pf growth 48h: Primary qHTS for delayed death inhibitors of the malarial parasite plastid, 48 hour incubation; Potency, µM (series often up to 28.7 µM), inactives show at the top dose activity change, negative = inhibition, actives largely listed as inhibitors; hit rate 5.9% among 310,000; P. falciparum luciferase growth in erythrocytes, 48 h; further: potency means the concentration at half of the fitted maximal effect; on the % scale 0 is the no-effect control and ±100 the full control effect
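Compounds are pin-transferred into medium, infected erythrocytes (2% hematocrit, 0.1% parasitemia final) are added, and plates sit one parasite generation at 37 C in 5% CO2. Detection reagent is then added and luminescence measured.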
Shiga toxin inh: A qHTS for Small Molecule Inhibitors of Shiga Toxin; hit rate 9.2% among 290,000; Vero cells, Shiga toxin protein synthesis inhibition reporter; inhibition, % at 38.7 µM; in the data active means inhibition mostly above about 28%, no sharp cut-off; inactive means mostly below about 43%; further: 0% is about no effect
Numbers without * were called inactive; i = inactive; u = inconclusive; x = no result given; [ ] = dose if it differs, or a comment. Unless noted, the call rests on the fitted dose curve; in most records, active means well fitted curve in the direction sought with a large enough effect; inconclusive means small, poorly fitted or top-dose-only effect, or another doubt; inactive means no such curve, though single readings can be large; an effect the other way counts as inactive or inconclusive.

SMILES	NS1 inh	CHX counter	Pf growth 96h	Sm TGR inh	Pf growth 48h	Shiga toxin inh
O=C(O)Cc1sc(Nc2ccccc2)nc1-c1ccc(Cl)cc1	x	42.4*	112.2%	44.7µM*	92.0%	119.5*
N#Cc1ccc(C23CC4CC(CC(C4)C2)C3)[nH]c1=O	6.6%	11.7	3.7µM*	-24.0%	u	18.4
O=C1C2C(c3ccccc3)CC=CC2C(c2ccc3ccccc3c2)N1Cc1ccccc1 (stereo unspecified)	x	12.2	x	x	x	5.8
COc1cccc(C2=CC(c3ccc(N(C)C)cc3)n3nnnc3N2)c1 (stereo unspecified)	0.2%	25.5*	0.2%	u	30.6%	49.9*
O=C(N/N=C/c1cc(O)ccc1[N+](=O)[O-])c1ccc2c(c1)OCCO2	4.8%	14.8*	273.9%	-9.7%	62.0%	-15.2
COC(=O)C1c2ccccc2-c2ccccc21	x	-1.4	-3.4%	1.4%	-1.4%	19.0
O=C1/C(=C/c2ccc([N+](=O)[O-])cc2)CCC1C1CCCC1 (stereo unspecified)	-4.4%	17.6*	i	u	43.7%	31.3
c1ccc(CNc2ccccn2)cc1	2.2%	0.5	257.7%	65.1%	-0.3%	-6.3
Cc1c(/C=N/NC(=O)C2(O)c3ccccc3-c3ccccc32)cnn1C	24.5%	-1.8	-1.6%	-2.5%	u	8.5
C=CCn1c(SCC(=O)N2CC(=O)Nc3ccccc32)nc2scc(-c3ccccc3)c2c1=O	u	2.0	4.65µM*	7.2%	8.28µM*	-19.1
COC(=O)CC[C@H](N)C(=O)O	x	x	-24.9%	x	2.3%	x
CCCCOc1ccc(S(=O)(=O)NCc2csc(C)n2)cc1	-1.2%	-2.3	10.4µM*	-23.3%	-7.6%	-4.6
COc1cc(-c2nc3ccccn3c2/N=C/c2ccc(F)cc2)ccc1O	x	15.7*	u	-13.6%	21.1%	23.8
CC1=C/C(=C(\c2cc(C)c(O)c(Br)c2)c2ccccc2S(=O)(=O)O)C=C(Br)C1=O	-7.5%	-7.5	10.4µM*	u	u	-15.4
COc1cccc(-c2nc3ccc([N+](=O)[O-])cc3o2)c1	x	12.5	0.3%	6.4%	58.5%	29.4*
CNC(=S)N/N=C(\C)c1ccc(N2CCOCC2)cc1	-16.9%	60.6*	10.4µM*	-4.5%	-3.8%	85.0*
O=C(CN1CCN(c2ccc(F)cc2)CC1)Nc1ccccc1[N+](=O)[O-]	x	3.3	-7.6%	8.1%	-29.9%	-7.6
CC1CCC(C(C)C)C(OC(=O)COC(=O)c2ccc(=O)[nH]c2)C1 (stereo unspecified)	-38.0%	-2.2	116.8%	-9.9%	63.7%	-5.5
C=C(C)COc1ccc2c(C)c(CCC(=O)N3C[C@H]4C[C@@H](C3)c3cccc(=O)n3C4)c(=O)oc2c1	-15.4%	-0.9	2.62µM*	-19.0%	u	-5.4
COc1ccc(NC(=S)N=Nc2c(O)[nH]c3ccccc23)cc1	-0.4%	3.0	u	3.3%	u	20.7
O=S(=O)(Nc1ccc(N=Nc2ccccc2)cc1)c1ccccc1	-9.2%	-2.1	-8.8%	-13.4%	35.7%	-4.9
